# Measurements as given in PubChem BioAssay (EPA / NIEHS).
# Inconclusive results are not listed. The source made the active and inactive calls. How the source made its calls: active means hit-call score of the fitted dose curve at least 0.9, where 1 is the maximum; inconclusive means response in the unintended direction; inactive means score below 0.9.
# Target: human Thromboxane A2 Receptor (TXA2), TBXA2R (gene 6915) (UniProt P21731)
# Experiment: NVS_GPCR_hTXA2: NovaScreen (NVS) G Protein-Coupled Receptor Assay for human Thromboxane A2 Receptor (TXA2) (AID 2283282);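 further: actives reduce bound radioligand signal relative to DMSO baseline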
# Protocol: NVS_GPCR_hTXA2 is a biochemical, single-readout assay that uses extracted gene-proteins from Human platelets in a cell-free assay. Measurements were taken 1 hour after chemical dosing in a 96-well plate.NVS_GPCR_hTXA2 is one of one assay component(s) measured or calculated from the NVS_GPCR_hTXA2 assay. It is designed to make measurements of radioligand binding, a form of binding reporter, as detected with scintillation counting signals by Filter-based radiodetection technology.Data from the assay component NVS_GPCR_hTXA2 was analyzed into 1 assay endpoint. This assay endpoint, NVS_GPCR_hTXA2, was analyzed in the positive analysis fitting direction relative to DMSO as the negative control and baseline of activity. Using a type of binding reporter, loss-of-signal activity can be used to understand changes in the binding as they relate to the gene TBXA2R. Furthermore, this assay endpoint can be referred to as a primary readout, because the performed assay has only produced 1 assay endpoint. To generalize the intended target to other relatable targets, this assay endpoint is annotated to the gpcr intended target family, where the subfamily is rhodopsin-like receptor.
# Binding assays used specific radioligands (tritiated, iodinated) with non-radioactive competitive displacement ligands in agonist or antagonist protocols (as indicated) and various reference compounds and inhibitors to titrate specific binding to receptors and transporters. Most enzyme assays (CYPs, kinases, phosphatases, proteases, HDACs) used recombinant protein and specific substrates (fluorescence mostly, some colorimetric and radioactive) and inhibitors, followed by a biochemical separation of substrate and product. All assays for the biochemical HTS were initially run in duplicate at a single concentration (10 uM for CYP450 assays and 25 uM for all others). […] Each assay was run with positive and negative controls, and concurrent controls on every plate. The follow-up (secondary) screen tested active chemical-pairs in concentration series, as well as a few additional assays not tested in the primary screen, some selected negative inactives, and several cases re-run in the concentration series for confirmatory purposes.
# Sequence of human Thromboxane A2 Receptor (TXA2), TBXA2R (gene 6915) (P21731 whole entry, looked up): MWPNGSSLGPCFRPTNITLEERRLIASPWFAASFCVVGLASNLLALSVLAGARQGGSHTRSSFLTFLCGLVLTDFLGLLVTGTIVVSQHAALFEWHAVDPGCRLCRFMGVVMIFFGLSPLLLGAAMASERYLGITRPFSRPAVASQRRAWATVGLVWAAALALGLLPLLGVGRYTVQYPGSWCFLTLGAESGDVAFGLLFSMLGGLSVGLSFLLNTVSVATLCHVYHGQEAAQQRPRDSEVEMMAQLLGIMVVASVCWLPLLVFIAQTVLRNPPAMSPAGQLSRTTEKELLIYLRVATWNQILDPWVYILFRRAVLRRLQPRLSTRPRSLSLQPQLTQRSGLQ
Structure (SMILES),outcome,AC50
CC(C)=NNC(N)=S,inactive,
CC/C=C\C/C=C\C/C=C\CCCCCCCC(=O)OC,,2660 nM (active)
Oc1ccc(/C=C/c2cc(O)cc(O)c2)cc1,inactive,
CCC(C)c1ccccc1 (stereo not drawn),,2460 nM (active)
c1ccc(-c2nc3ccccc3[nH]2)cc1,,7640 nM (active)
Fc1ccc(Br)cc1,inactive,
CCCCCCC=O,inactive,
Clc1cccnc1,inactive,
CCOC(=O)/C=C\C(=O)OCC,inactive,
Oc1c(Cl)cc(Cl)c(Cl)c1Cl,inactive,
CCCCC1C(=O)N(c2ccccc2)N(c2ccccc2)C1=O,inactive,
CCOC(=O)C1=NN(c2ccc(Cl)cc2Cl)C(C)(C(=O)OCC)C1 (stereo not drawn),inactive,
CCc1cccc(C)c1N(C(=O)CS(=O)(=O)O)C(C)COC (stereo not drawn),inactive,
